From the supplement of paper PMC4466140

Each binder was assayed against ScBbc1 (assay: SPOT peptide array binding signal intensity (averaged, normalized) (arbitrary units (background-subtracted, floor 0; scale differs between SH3 domains)); higher = stronger binding of the SH3 domain to the peptide).
How it was run: (§1)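 Detection of bound protein relied on anti-GST antibody, an HRP anti-mouse secondary and luminol, with imaging and quantification in Genespotter. The bound protein was GST-fused SH3 domains from four yeast species, incubated at 10 μg/ml overnight at 4°C in TBS-based blocking buffer on cellulose membranes carrying synthetic 15-mer peptides with cysteines replaced by serines. Binding signal is normalized, background-subtracted spot intensity averaged over replicates, in arbitrary units that differ between domains.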

Row | Binder | SPOT peptide array binding signal intensity
1 | KDKSRPPRPPPKPLH | 8.5

These binders were tested against ScBem1-D1 in the same assay as above.
How it was run: as §1

Row | Binder | SPOT peptide array binding signal intensity
2 | KDKSRPPRPPPKPLH | ≤ 0

The binders below were run against ScBzz1-D1 in the same assay as above.
How it was run: as §1

Row | Binder | SPOT peptide array binding signal intensity
3 | KDKSRPPRPPPKPLH | 123

These binders were tested against ScBzz1-D2 in the same assay as above.
How it was run: as §1

Row | Binder | SPOT peptide array binding signal intensity
4 | KDKSRPPRPPPKPLH | ≤ 0

What follows are binders tested against ScCyk3 in the same assay as above.
How it was run: as §1

Row | Binder | SPOT peptide array binding signal intensity
5 | KDKSRPPRPPPKPLH | ≤ 0

These binders were tested against ScFus1 in the same assay as above.
How it was run: as §1

Row | Binder | SPOT peptide array binding signal intensity
6 | KDKSRPPRPPPKPLH | ≤ 0

Each binder was assayed against ScHof1 in the same assay as above.
How it was run: as §1

Row | Binder | SPOT peptide array binding signal intensity
7 | KDKSRPPRPPPKPLH | ≤ 0

These binders were tested against ScHse1 in the same assay as above.
How it was run: as §1

Row | Binder | SPOT peptide array binding signal intensity
8 | KDKSRPPRPPPKPLH | 24

What follows are binders tested against ScLsb1 in the same assay as above.
How it was run: as §1

Row | Binder | SPOT peptide array binding signal intensity
9 | KDKSRPPRPPPKPLH | 121

What follows are binders tested against ScLsb2 in the same assay as above.
How it was run: as §1

Row | Binder | SPOT peptide array binding signal intensity
10 | KDKSRPPRPPPKPLH | 1

What follows are binders tested against ScLsb3 in the same assay as above.
How it was run: as §1

Row | Binder | SPOT peptide array binding signal intensity
11 | KDKSRPPRPPPKPLH | 1930

What follows are binders tested against ScLsb4 in the same assay as above.
How it was run: as §1

Row | Binder | SPOT peptide array binding signal intensity
12 | KDKSRPPRPPPKPLH | 15.5

These binders were tested against ScMyo3 in the same assay as above.
How it was run: as §1

Row | Binder | SPOT peptide array binding signal intensity
13 | KDKSRPPRPPPKPLH | 29.5

What follows are binders tested against ScMyo5 in the same assay as above.
How it was run: as §1

Row | Binder | SPOT peptide array binding signal intensity
14 | KDKSRPPRPPPKPLH | 49.5

The binders below were run against ScNbp2 in the same assay as above.
How it was run: as §1

Row | Binder | SPOT peptide array binding signal intensity
15 | KDKSRPPRPPPKPLH | 305

Each binder was assayed against ScPex13 in the same assay as above.
How it was run: as §1

Row | Binder | SPOT peptide array binding signal intensity
16 | KDKSRPPRPPPKPLH | 103

What follows are binders tested against ScRvs167 in the same assay as above.
How it was run: as §1

Row | Binder | SPOT peptide array binding signal intensity
17 | KDKSRPPRPPPKPLH | 45

Each binder was assayed against ScSho1 in the same assay as above.
How it was run: as §1

Row | Binder | SPOT peptide array binding signal intensity
18 | KDKSRPPRPPPKPLH | 171

What follows are binders tested against ScSla1-D1-D2 in the same assay as above.
How it was run: as §1

Row | Binder | SPOT peptide array binding signal intensity
19 | KDKSRPPRPPPKPLH | 266

The binders below were run against ScSla1-D3 in the same assay as above.
How it was run: as §1

Row | Binder | SPOT peptide array binding signal intensity
20 | KDKSRPPRPPPKPLH | 11.5

These binders were tested against SpAbp1-D1 in the same assay as above.
How it was run: as §1

Row | Binder | SPOT peptide array binding signal intensity
21 | KDKSRPPRPPPKPLH | 528

What follows are binders tested against SpBbc1 in the same assay as above.
How it was run: as §1

Row | Binder | SPOT peptide array binding signal intensity
22 | KDKSRPPRPPPKPLH | ≤ 0

The binders below were run against SpBzz1-D1 in the same assay as above.
How it was run: as §1

Row | Binder | SPOT peptide array binding signal intensity
23 | KDKSRPPRPPPKPLH | 366

What follows are binders tested against SpBzz1-D2 in the same assay as above.
How it was run: as §1

Row | Binder | SPOT peptide array binding signal intensity
24 | KDKSRPPRPPPKPLH | 16.8

Each binder was assayed against SpCyk3 in the same assay as above.
How it was run: as §1

Row | Binder | SPOT peptide array binding signal intensity
25 | KDKSRPPRPPPKPLH | 1

What follows are binders tested against SpHof1 in the same assay as above.
How it was run: as §1

Row | Binder | SPOT peptide array binding signal intensity
26 | KDKSRPPRPPPKPLH | ≤ 0

What follows are binders tested against SpHof1-2 in the same assay as above.
How it was run: as §1

Row | Binder | SPOT peptide array binding signal intensity
27 | KDKSRPPRPPPKPLH | ≤ 0

What follows are binders tested against SpHof1-3 in the same assay as above.
How it was run: as §1

Row | Binder | SPOT peptide array binding signal intensity
28 | KDKSRPPRPPPKPLH | 75.5

What follows are binders tested against SpHse1 in the same assay as above.
How it was run: as §1

Row | Binder | SPOT peptide array binding signal intensity
29 | KDKSRPPRPPPKPLH | 21.5

Each binder was assayed against SpLsb1 in the same assay as above.
How it was run: as §1

Row | Binder | SPOT peptide array binding signal intensity
30 | KDKSRPPRPPPKPLH | 484

The binders below were run against SpLsb4 in the same assay as above.
How it was run: as §1

Row | Binder | SPOT peptide array binding signal intensity
31 | KDKSRPPRPPPKPLH | 670

What follows are binders tested against SpMyo1 in the same assay as above.
How it was run: as §1

Row | Binder | SPOT peptide array binding signal intensity
32 | KDKSRPPRPPPKPLH | 277

Each binder was assayed against SpNbp2 in the same assay as above.
How it was run: as §1

Row | Binder | SPOT peptide array binding signal intensity
33 | KDKSRPPRPPPKPLH | 13.5

These binders were tested against SpPex13 in the same assay as above.
How it was run: as §1

Row | Binder | SPOT peptide array binding signal intensity
34 | KDKSRPPRPPPKPLH | ≤ 0

What follows are binders tested against SpRvs167 in the same assay as above.
How it was run: as §1

Row | Binder | SPOT peptide array binding signal intensity
35 | KDKSRPPRPPPKPLH | 129

These binders were tested against SpSla1-D1-D2 in the same assay as above.
How it was run: as §1

Row | Binder | SPOT peptide array binding signal intensity
36 | KDKSRPPRPPPKPLH | ≤ 0

These binders were tested against SpSla1-D3 in the same assay as above.
How it was run: as §1

Row | Binder | SPOT peptide array binding signal intensity
37 | KDKSRPPRPPPKPLH | 3
